# Assay outcomes deposited in PubChem BioAssay by National Center for Advancing Translational Sciences (NCATS).
# DT40 TDP1 no CPT – qHTS for Inhibitors of human tyrosyl-DNA phosphodiesterase 1 (TDP1): qHTS in cells in absence of CPT. DT40 Tdp1-/- hTDP1 cells, no CPT, ATP luminescence, 48 h. Potency, µM (highest dose often 46.2 µM), without a hit: top-dose activity change, negative = growth inhibition, most hits filed as inhibitors. hit rate 15% among 420,000. AID 686978, 2013; also: % is scaled to controls: 0 for no effect and ±100 for the full control effect; nearly all actives have a fitted effect of over 55% in size
#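 Compound effects on proliferation are scored in DT40 Tdp1-/-;hTDP1 cells in the absence of CPT. ATP levels (CellTiter-Glo luminescence) are recorded after a ≥48 hr, 37 °C incubation.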
# TDP1 block – inhibitors of human tyrosyl-DNA phosphodiesterase TDP1; hit rate 0.28% among 350,000; Potency, µM (titrated, usually from 130 µM), without a hit: at the highest dose activity change, negative = inhibition, most hits filed as inhibitors; recombinant TDP1, AlphaScreen DNA substrate cleavage; Q9NUW8; AID 485290; also: % is scaled to controls: 0 for no effect and ±100 for the full control effect; nearly all actives have a fitted effect of over 40% in size
# Target sequence (Q9NUW8 whole entry, looked up): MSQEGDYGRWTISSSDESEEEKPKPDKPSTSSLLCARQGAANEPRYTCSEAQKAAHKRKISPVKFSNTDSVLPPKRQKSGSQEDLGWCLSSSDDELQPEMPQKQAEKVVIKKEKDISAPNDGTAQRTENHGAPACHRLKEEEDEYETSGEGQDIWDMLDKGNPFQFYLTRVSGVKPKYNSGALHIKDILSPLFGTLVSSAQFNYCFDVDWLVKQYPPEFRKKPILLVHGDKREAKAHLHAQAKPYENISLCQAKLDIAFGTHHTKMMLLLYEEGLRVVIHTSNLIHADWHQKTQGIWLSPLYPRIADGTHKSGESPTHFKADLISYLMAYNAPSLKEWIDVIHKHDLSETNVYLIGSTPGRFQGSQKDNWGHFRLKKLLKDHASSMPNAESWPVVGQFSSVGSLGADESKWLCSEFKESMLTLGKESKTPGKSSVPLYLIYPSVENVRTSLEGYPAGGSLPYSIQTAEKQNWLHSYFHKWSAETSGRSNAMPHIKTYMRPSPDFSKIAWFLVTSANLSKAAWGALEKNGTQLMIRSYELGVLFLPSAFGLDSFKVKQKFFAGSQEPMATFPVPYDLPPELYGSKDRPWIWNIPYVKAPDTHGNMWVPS
#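 Signal: AlphaScreen proximity between streptavidin donor and anti-FITC acceptor beads on intact substrate. Reaction: Tdp1 1 nM, substrate 15 nM final, 5 min RT after 15 min compound preincubation.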
# ClpP mod – qHTS Assay for Activators of ClpP; ATP-dependent Clp protease proteolytic subunit (Bacillus subtilis (strain 168)), P80244; purified B. subtilis ClpP, FRET peptide cleavage, 20 min; AID 651965, 2013; hit rate 1.9% among 340,000; Potency, µM (series often up to 57.5 µM), for inactives: at the highest dose activity change, negative = active; active = well fitted falling curve with a large enough effect; inconclusive = small, poorly fitted or top-dose-only effect; inactive = no such curve, though single readings can be large or run the other way; also: the source files actives as falling curves though it sought activators and does not explain the sign; nearly all actives have a fitted effect of over 65% in size
#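 Buffer: 100 mM Tris/HCl pH8, 100 mM KCl, 0.05% low protease BSA, 2.5% glycerol, 0.01% Tween-20. ClpP 10 microg/mL final; 20 min RT; delta FRET normalized to ADEP and DMSO controls.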
# TDP1 cell CPT – DT40-hTDP1 cell growth loss with CPT. chicken DT40 Tdp1-/-;hTDP1 cells + 20 nM CPT, ATP luminescence, 48 h. Potency, µM (highest dose often 46.2 µM), for inactives: at the highest dose activity change, negative = growth inhibition, most hits filed as inhibitors. hit rate 12% among 420,000. AID 686979; also: % is scaled to controls: 0 for no effect and ±100 for the full control effect; nearly all actives have a fitted effect of over 55% in size
#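 Chicken DT40 Tdp1-/- cells stably complemented with human TDP1 were seeded at 400 cells/well in medium containing 20 nM camptothecin, exposed to pin-transferred compounds, and grown at 37 °C for at least 48 hr. Viability was read as ATP luminescence.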
# Numbers without * were called inactive; u = inconclusive; x = no result shown; ! = not confirmed by another sample; [ ] = dose if it differs, or a comment. Shown are actives, neighbours in structure and some others; about 17% of the full set was active somewhere. Unless noted, calls follow the shape of the dose curve; as a rule, active = well fitted curve in the direction sought with a large enough effect; inconclusive = small, poorly fitted or top-dose-only effect, or another doubt; inactive = no such curve, though single readings can be large; an effect the other way counts as inactive or inconclusive. Potency is read from the fitted curve at half-maximal effect.
SMILES,DT40 TDP1 no CPT,TDP1 block,ClpP mod,TDP1 cell CPT
CCCOc1ccc(CNC(=O)C(CC)n2nc(C)c3sc4ccccc4c3c2=O)cc1 (configuration not stated),23µM*,3%,u,21µM*
O=C(NCc1ccccc1)C(c1ccccc1)n1c(=O)c(-c2cc3ccccc3[nH]2)nc2ccccc21 (configuration not stated),21µM*,x,3%,u
COCCn1c(CN2CCN(c3cccc(Cl)c3)CC2)nc2c1c(=O)n(C)c(=O)n2C,13µM*,4%,-1%,8.2µM*
CCOC(=O)c1c(-c2ccc(C)cc2)csc1NC(=O)c1cc(=O)c2cc(C)ccc2o1,4%,-4%,-1%,-7%
O=C(c1ccc2c(c1)N(Cc1ccc(F)cc1)CCS2)N1CCOCC1,u,6%,3%,u
CC(C)=CCC1C(=O)N(c2ccccc2)N(c2ccccc2)C1=O,3.8µM*,6%,x,3.8µM*
CN(C)CCCNc1c2c(nc3cc(-c4cccc(F)c4)nn13)CCC2,9%,5%,-6%,19%
Cc1coc2cc3oc(=O)c(CC(=O)NCCc4ccccc4F)c(C)c3cc12,-27%,-2%,4%,-23%
COc1ccc(/C=C/C(=O)Nc2ccccc2)cc1OC,12%,-3%,x,1%
Cc1ccccc1NC(=O)C1CCCN(c2ncnc3onc(-c4ccc(F)cc4)c23)C1 (configuration not stated),-30%,-1%,-2%,u
COc1ccc(CNCCSc2nnnn2-c2ccccc2)c(OC)c1,u,4%,-4%,u
COc1ccccc1C(=O)Nn1c(C)nc2ccccc2c1=O,u,x,0%,10µM*
Cc1c(C(=O)N(Cc2cccc(Cl)c2)Cc2ccco2)oc2ccccc12,-24%,5%,-2%,u
CCc1ccccc1NC(=S)NNC(=O)c1ccccc1Cl,5.8µM*,8%,0%,6.5µM*
CCOc1ccc(NC(=O)Cn2c(=O)cc(C)c3c(C)nn(-c4cccc(Cl)c4C)c32)cc1,13µM*,8%,1%,26µM*
COc1ccc(C(C)NC(=O)c2ccc([N+](=O)[O-])cc2)cc1OC (configuration not stated),0.52µM*,4%,-12%,0.92µM*
CCOc1ccccc1CNS(=O)(=O)c1cc2c(cc1C)NC(=O)CO2,23µM*,3%,2%,u
Cc1nn(-c2ccc(N3CCCCC3)nn2)c(C)c1CCC(=O)Nc1ccc(F)cc1,-16%,2%,-1%,-12%
COc1ccc(CC(=O)Nc2nnc3n2CCS3)cc1,-11%,3%,0%,-16%
CC1(C)CC(=O)C(=Cc2cn(CCC#N)nc2-c2ccc(Cl)cc2)C(=O)C1,-5%,-5%,2%,u
CCN1CCc2c(sc(NC(=O)c3ccc(S(=O)(=O)N(C)C4CCCCC4)cc3)c2C(N)=O)C1,u,5%,1%,u
Cc1ccc(-n2c(-c3ccco3)nc3c(cnn3-c3ccc(C)cc3)c2=O)cc1,4.1µM*,2%,-4%,u
CCCCN(C)CCCNC(=O)Cn1ncc2c3ccccc3n(Cc3cc(C)ccc3C)c2c1=O,2.9µM*,10%,5%,2.6µM*
COc1ccc(/C=N/n2cnc3c([nH]c4ccc(Br)cc43)c2=O)cc1CN1CCOCC1,u,1%,2%,16µM*
COCCCNC(=O)C[C@@H]1C[C@@]2(C(=O)OC)CCCCC=C2N(Cc2ccco2)C1=O,0%,x,-1%,1%
SMILES,DT40 TDP1 no CPT,TDP1 block,ClpP mod,TDP1 cell CPT
CS(=O)(=O)c1ccc(-c2cccc3c2OC(CNC(=O)c2cc(C4CC4)[nH]n2)C3)cc1 (configuration not stated),u,x,x,-9%[9.04 µM]
Clc1ccc2nc(-c3ccco3)c(Cc3ccsc3)n2c1,u,x,5%,u
O=C(Nc1ncc(Cc2ccc(Cl)cc2Cl)s1)c1ccc([N+](=O)[O-])cc1,18µM*,-3%,2%,18µM*
Cc1cccc(CSc2ncc(Cl)c(C(=O)Nc3sc4c(c3C#N)CCCC4)n2)c1,5.8µM*,2%,1%,23µM*
O=S(=O)(c1ccccc1)N(Cc1nc(-c2ccccc2)no1)C1CCCCC1,21µM*,-1%,-3%,u
Cc1ccc2cc(CN(Cc3nnnn3C3CCCCC3)CC3CCCO3)c(=O)[nH]c2c1 (configuration not stated),16µM*,6%,-9%,15µM*
COc1ccc(NC(=O)C2CCCN2S(=O)(=O)c2ccc3c(c2)CCC(=O)N3)c(OC)c1 (configuration not stated),16µM*,1%,-11%,13µM*
COc1cc(C(=O)ON=C2C3CC4CC(C3)CC2C4)cc(OC)c1OC,-17%,x,2%,u
COC(=O)Cn1cnc2c(Cl)nc(F)nc21,16µM*,0%[56.1 µM],0%,13µM*
COc1cccc(C(=O)/C=C/Nc2ccc(S(=O)(=O)Nc3cccc(C(C)=O)c3)cc2)c1,16µM*,1%,-14%,18µM*
Cc1ccc2cc(-c3noc(C(C)(C)C)n3)c(=O)[nH]c2c1,-21%,-2%,28µM*,-14%
N#C/C(=C\Nc1ccc2cn[nH]c2c1)c1nc(-c2ccc(Cl)cc2)cs1,23µM*,4%,x,u
Cc1nc(C(=O)Nc2ccccc2Cl)cc2c1[nH]c1ccccc12,6.5µM*,4%,-11%,u
COC(=O)c1ccc(NC(=O)CC2Nc3cc(C)c(C)cc3NC2=O)cc1 (configuration not stated),u,x,4%,u
Cc1cc(C)c(Cn2c3ccccc3c3cnn(CC(=O)NC4CCC(C)CC4)c(=O)c32)c(C)c1 (configuration not stated),u,0%,-11%,13µM*
CCOc1ccccc1NC(=O)CN1C(=O)COc2ccc(S(=O)(=O)NC3CCCC3)cc21,u,4%,-4%,26µM*
O=C(Nc1ccccc1C(=O)N/N=C/c1ccncc1)c1ccccc1,21µM*,6%,x,u
Cc1ccc2nc(CO)[nH]c2c1,-2%,x,1%,7%
CCCCNC(=O)CCCN1C(=O)c2cccnc2Sc2ccccc21,-15%,x,2%,0%
Cc1cccc(OCC(=O)Nc2nnc(S(=O)(=O)N3CCCCCC3)s2)c1,u,4%,0%,-30%
Cc1nc2ccc(S(=O)(=O)N(C)CC(=O)Nc3ccc(Br)c(C)c3)cc2s1,16µM*,5%,-1%,u
O=C(Nc1ccccc1)c1cc([N+](=O)[O-])ccc1Cl,28µM*!,-4%[56.1 µM],-3%,30µM*!
CCN1CCCC1Cn1c(-c2ccccc2)nc2c(NC3CCCCC3)nc(C)nc21 (configuration not stated),x,6%,x,x
